The list is not random: actives were taken first. Their share in the collection is about 1.6%.
KCNQ2 block: KCNQ2 (rat) channel inhibition; O88943; CHO-K1 KCNQ2, FluxOR thallium flux, 20 min; stronger effect = lower value; B-score at 10 µM; 1.1% of 310,000 active;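 active means fluorescence ratio B-score at most minus 3 library SDs, with starting brightness B-score within 2 library SDs, cut at about -5.5 in these data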
Target sequence (O88943 whole entry, looked up): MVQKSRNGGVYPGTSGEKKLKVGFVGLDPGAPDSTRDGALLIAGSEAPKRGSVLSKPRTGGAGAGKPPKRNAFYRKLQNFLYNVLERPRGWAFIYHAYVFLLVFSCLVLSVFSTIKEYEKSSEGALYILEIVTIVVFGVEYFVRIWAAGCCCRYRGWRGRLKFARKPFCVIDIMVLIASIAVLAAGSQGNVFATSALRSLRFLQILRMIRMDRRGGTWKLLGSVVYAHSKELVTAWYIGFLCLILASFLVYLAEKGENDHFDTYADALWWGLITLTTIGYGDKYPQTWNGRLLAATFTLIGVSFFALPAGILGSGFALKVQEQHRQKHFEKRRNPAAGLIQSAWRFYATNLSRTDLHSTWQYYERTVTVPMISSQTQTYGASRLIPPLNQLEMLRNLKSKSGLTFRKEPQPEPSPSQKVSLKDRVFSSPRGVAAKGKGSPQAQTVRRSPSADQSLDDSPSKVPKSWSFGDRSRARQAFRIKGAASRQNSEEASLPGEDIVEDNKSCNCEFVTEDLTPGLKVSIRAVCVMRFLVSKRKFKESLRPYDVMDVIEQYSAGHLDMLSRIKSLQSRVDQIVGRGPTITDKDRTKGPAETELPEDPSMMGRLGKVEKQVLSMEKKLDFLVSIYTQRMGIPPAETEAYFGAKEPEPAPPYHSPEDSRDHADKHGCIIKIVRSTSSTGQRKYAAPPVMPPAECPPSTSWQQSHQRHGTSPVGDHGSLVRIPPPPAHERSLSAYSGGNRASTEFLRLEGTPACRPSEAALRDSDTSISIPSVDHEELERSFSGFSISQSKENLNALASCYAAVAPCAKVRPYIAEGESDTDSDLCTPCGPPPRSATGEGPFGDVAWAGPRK
KCNQ2 pot: KCNQ2 (rat) channel potentiation | CHO-K1 KCNQ2, FluxOR thallium flux fluorescence; stronger effect = higher value | 0.54% of 310,000 active | B-score at 10 µM;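 active means fluorescence ratio B-score at least 3 SD of library B-scores, with initial fluorescence B-score within 3 of them, cut at about 5.3 in these data; same plate scores as AID 2156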;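 further: B-score of peak minus minimum over baseline fluorescence ratio after K+ and Tl+ stimulus; positive B-score means potentiation of KCNQ2 with more thallium influx and brighter signal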
Kir21 confirm: confirmation of mouse Kir2.1 potassium channel inhibitors | shares compounds with KCNQ2 pot | Kir2.1-expressing cells, FluxOR thallium flux fluorescence; stronger effect = lower value | Tl flux remaining, % of negative control (stronger effect = lower value), % at 10 µM | 41% of 2,300 active;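 active means Primary-screen hit whose thallium flux fell at least 3 control SD below untreated wells in both duplicates, with normal baseline fluorescence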
HEK293 Tl flux: counter-screen for Kir2.1 inhibitors: effect in parental HEK293 cells; 19% of 2,300 active; shares compounds with KCNQ2 pot; AID 2105; FluxOR thallium flux fluorescence; 0% = unstimulated blank wells; FluxOR signal as % of negative control (100 = no effect), % at 10 µM;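 active means dye signal at least 3 control SD above or below untreated wells in both duplicates, raw fluorescence within 3, either direction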;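 further: percent is based on the flux ratio of peak minus minimum fluorescence over baseline F0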
CHO-K1 Tl ctr: alters thallium flux in parental CHO-K1 cells, KCNQ2 counter-screen. shares compounds with KCNQ2 pot. activity increase over 3SD of controls, % at 10 µM. FluxOR thallium flux fluorescence; zero = vehicle mean+3SD, 100% = vehicle-minus-blank window. 43% of 1,200 active;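 active means signal rise of at least 3 SD above the untreated control mean, in both duplicate wells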;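 further: counter screen of KCNQ2 potentiator hits so any rise reflects channel-independent effects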
KCNQ1 pot spec: tests whether KCNQ2 potentiators also act on human KCNQ1; shares compounds with KCNQ2 pot; CHO KCNQ1 stable, FluxOR thallium flux fluorescence; beyond 3SD, as % of vehicle-control signal; activation over 3SD threshold, % at 10 µM; 28% of 1,200 active; AID 2283;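 active means fluorescence ratio rise of at least 3 SD of vehicle wells above their mean, in both replicate wells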
KCNQ2 pot conf: confirmation of rat KCNQ2 potassium channel potentiators. shares compounds with KCNQ2 pot. CHO-KCNQ2 cells, FluxOR thallium flux fluorescence. potentiation, less the hit threshold, % at 10 µM. 68% of 1,200 active. AID 2287;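 active means fluorescence ratio rising 3 SD or more over the vehicle control mean in both replicates, plus primary screen hit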;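 further: peak minus minimum thallium fluorescence divided by baseline after K/Tl stimulus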
Kir2-1 sel: mouse Kir2.1 off-target activity of KCNQ2 potentiators; shares compounds with KCNQ2 pot; HEK293 Kir2.1, FluxOR thallium flux fluorescence; activity over 3SD threshold, % at 10 µM; 2% of 1,200 active;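 active means fluorescence ratio rise of at least 3 SD above the vehicle-control mean, seen in both replicates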
KCNQ2 W236L pot: rat KCNQ2 W236L mutant potentiation by KCNQ2 potentiators | 10% of 940 active | CHO KCNQ2-W236L, automated patch clamp current | shares compounds with KCNQ2 pot | current increase over 3SD of negative controls (%), stronger effect = higher value, % at 25 µM;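 active means current increase at least 3 SD of the untreated controls above them in both duplicate recordings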
Large screens that a line does not name were inactive (follow-up assays come after a bar, where shown).

CCOc1cc(CNCc2ccccc2)ccc1OCc1ccc(Cl)cc1	none (no result: KCNQ2 pot)
COc1cc(CNCCN2CCOCC2)ccc1OCc1ccc(Cl)cc1Cl	none (no result: KCNQ2 pot)
CCOC(=O)c1ccc(N(C(=O)CNC(=O)c2ccco2)C(C(=O)NCC2CCCO2)c2ccc(OC)c(OC)c2)cc1 (configuration not stated)	none
COc1ccc(CCNC(=O)COC(=O)c2ccc(N3CCCC3=O)cc2)cc1	none (no result: KCNQ2 pot)
CCc1ccc2c(c1)c(N=NC1=NC(=O)CS1)c(O)n2CC	KCNQ2 pot 9.7 | Kir21 confirm inactive | HEK293 Tl flux 224% | CHO-K1 Tl ctr inactive | KCNQ1 pot spec inactive | KCNQ2 pot conf 28 | Kir2-1 sel inactive | KCNQ2 W236L pot inactive
Clc1ccc(-c2cc(C3CCNCC3)[nH]n2)cc1	none (no result: KCNQ2 pot) | Kir21 confirm 38% | HEK293 Tl flux inactive
O=C(Cc1ccccc1)Nc1cccc(N2CCCC2)c1	KCNQ2 pot 6.01 | Kir21 confirm inactive | HEK293 Tl flux inactive | CHO-K1 Tl ctr inactive | KCNQ1 pot spec inactive | KCNQ2 pot conf 21.1 | Kir2-1 sel inactive | KCNQ2 W236L pot 0.1%
O=C(NN1C(=O)/C(=C\c2cccnc2)SC1=S)c1ccco1	none
O=S(=O)(Cc1ccccc1)N1CCNCC1	none (no result: KCNQ2 pot)
COc1cc(-c2nc3ccc(C)cn3c2NCc2ccccc2)ccc1SC1CCCCC1	none (no result: KCNQ2 pot)
S=c1[nH]cnc2scc(-c3ccc(Cl)cc3)c12	KCNQ2 pot 9.61 | Kir21 confirm inactive | HEK293 Tl flux 142.5% | CHO-K1 Tl ctr inactive | KCNQ1 pot spec inactive | KCNQ2 pot conf 13.5 | Kir2-1 sel inactive | KCNQ2 W236L pot inactive
O=C(c1ccc(O)cc1)c1ccc(O)cc1O	none
O=[N+]([O-])c1cccc(-c2csc(Nc3ccccc3)n2)c1	none | Kir21 confirm inactive | HEK293 Tl flux inactive
O=C(CN1C(=O)/C(=C/c2ccc(F)cc2)SC1=S)NC1CCS(=O)(=O)C1 (configuration not stated)	none (no result: KCNQ2 pot)
COC(=O)c1ccc(NC(=O)CSC2=Nc3ccccc3C3CC=NN23)cc1 (configuration not stated)	none (no result: KCNQ2 pot)
CC(=O)NS(=O)(=O)c1ccc(NC(=O)CC(C)c2ccccc2)cc1 (configuration not stated)	none
COc1ccc(C2CC(c3ccccc3)Nc3nc(NC(=O)c4cccs4)nn32)cc1 (configuration not stated)	none
COc1ccc(OCC(=O)NC(=S)N2CCCc3ccccc32)cc1	none (no result: KCNQ2 pot)
COc1ccc(-c2oc3ccccc3c(=O)c2OC(C)=O)cc1	KCNQ2 pot 6.7 | Kir21 confirm inactive | HEK293 Tl flux 310% | CHO-K1 Tl ctr 89 | KCNQ1 pot spec inactive | KCNQ2 pot conf 19 | Kir2-1 sel inactive | KCNQ2 W236L pot inactive
CCOc1cc(CNc2ccc(O)cc2)cc(Br)c1OCc1ccccc1F	none (no result: KCNQ2 pot)
Cn1nnc2c[n+](CC(=O)c3ccc4ccccc4c3)cc(Br)c21	none (no result: KCNQ2 pot)
CC1Sc2ccc(C(=O)OCc3ccccc3Cl)cc2NC1=O (configuration not stated)	none
CN(CCOc1ccccc1)CC(=O)Nc1ccc([N+](=O)[O-])cc1Cl	none (no result: KCNQ2 pot)
Cc1ccc(C(=O)NNc2cc(N3CCCC3)nc(N3CCCC3)n2)cc1	KCNQ2 pot 10 | Kir21 confirm inactive | HEK293 Tl flux inactive | CHO-K1 Tl ctr 96 | KCNQ1 pot spec inactive | KCNQ2 pot conf 39 | Kir2-1 sel inactive | KCNQ2 W236L pot inactive
CNC(=O)c1nnsc1S(=O)(=O)c1ccc(Cl)cc1	KCNQ2 block -7.12 | Kir21 confirm inactive | HEK293 Tl flux inactive
